High-throughput results (PubChem BioAssay)
PI5P4Ka inh: PI5P4K alpha (human) kinase inhibition. P48426. PI5P4Kalpha enzyme, ADP-Glo luminescence, 60 min; stronger effect = lower value. max response, %. hit rate 1.2% among 330,000. AID 652105; active means max response of -50% or lower; inconclusive means between -30% and -50%; inactive means -30% or higher; further: value at the top dose of about 77 µM; on the % scale 0 is the no-effect control and ±100 the full control effect
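PI5P4Kalpha ADP-Glo assay; 5 microM ATP final; 60 min RT reaction; HEPES pH 7.4/EGTA/CHAPS, 5% DMSO; controls lacking substrate or enzyme; luminescent end-point.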
G9a inh: inhibitors of human histone lysine methyltransferase G9a | G9a H3K9 monomethylation, AlphaScreen, 2 h | Potency, µM (top dose mostly 102 µM), without a hit: at the top dose activity, negative = inhibition, hits mostly inhibitors | hit rate 8.8% among 350,000; further: potency means the concentration at half of the fitted maximal effect; on the % scale 0 is the no-effect control and ±100 the full control effect; nearly all actives have a fitted effect of over 75% in size
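Signal arises when biotinylated H3K9 peptide, once monomethylated, bridges streptavidin donor and antibody-captured acceptor beads. Enzyme at 20 nM was preincubated 15 min with test compounds; peptide 500 nM and SAM 20 uM then reacted for 2 h.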
BAZ2B inh: BAZ2B (human) inhibition; AlphaScreen BAZ2B-H3K14Ac peptide displacement; Potency, µM (highest dose often 114 µM), for inactives: at the top dose activity change, negative = inhibition, actives largely listed as inhibitors; hit rate 4.4% among 360,000; further: potency means the concentration at half of the fitted maximal effect; on the % scale 0 is the no-effect control and ±100 the full control effect; nearly all actives have a fitted effect of over 60% in size
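Inhibition is scored as reduced AlphaScreen emission. The BAZ2B/b-H3(5-23)K14Ac complex (50 nM each) in PBS pH 7.4, 0.01% Tween-20 meets compound (up to 110 uM) for 30 min at RT before bead addition.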
HP1b binding inh: HP1-beta chromodomain-methylated histone interaction inhibition. P83916. AlphaScreen HP1-beta / biotin-H3K9me3 peptide binding. Potency, µM (titrated, usually from 114 µM), for inactives: at the highest dose activity change, negative = inhibition, hits mostly inhibitors. hit rate 0.56% among 390,000. AID 540317; further: potency means the concentration at half of the fitted maximal effect; nearly all actives have a fitted effect of over 70% in size
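HP1-beta protein (50 nM final) preincubated 30 min at room temperature with biotinylated H3(1-18)K9me3 peptide (50 nM) in PBS pH 7.4, 0.01% Tween-20, then compound added for 30 min. AlphaScreen streptavidin donor/nickel chelate acceptor beads (10 ug/mL final), 30 min dark, luminescence read.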
L3MBTL1 inh: blocks human L3MBTL1 | hit rate 0.66% among 230,000 | Potency, µM (titrated, usually from 57.1 µM), without a hit: top-dose activity, negative = inhibition, hits mostly inhibitors | AID 485360 | Q9Y468 | AlphaScreen L3MBTL1–H3K9me1 peptide binding; further: potency means the concentration at half of the fitted maximal effect; on the % scale 0 is the no-effect control and ±100 the full control effect; nearly all actives have a fitted effect of over 60% in size
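Read-out is AlphaScreen signal from streptavidin donor and nickel chelate acceptor beads (10 ug/mL final each) bridging L3MBTL1 (50 nM) and biotinylated K9-monomethylated H3(1-15) peptide (75 nM), after 30 min compound exposure at room temperature.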
JMJD2A Tudor inh: blocks the human JMJD2A Tudor domain. O75164. Potency, µM (highest dose often 114 µM), inactives show at the highest dose activity change, negative = inhibition, actives largely listed as inhibitors. AlphaScreen JMJD2A-Tudor / H3K4me3 peptide binding. hit rate 4.4% among 390,000; further: potency means the concentration at half of the fitted maximal effect; on the % scale 0 is the no-effect control and ±100 the full control effect; nearly all actives have a fitted effect of over 50% in size
The depositor's hits bear a star; ? = inconclusive; · = no result given; [ ] = remark or other dose. Shown are actives, neighbours in structure and some others; about 11% of the full set was active somewhere. Unless noted, the call rests on the fitted dose curve; in most records, active means well fitted inhibition curve with a large enough effect; inconclusive means small, poorly fitted or top-dose-only effect; inactive means no such curve, though single readings can be large or run the other way.

SMILES	PI5P4Ka inh	G9a inh	BAZ2B inh	HP1b binding inh	L3MBTL1 inh	JMJD2A Tudor inh
CC(=O)c1ccc(OCC(O)CN2CCN(c3ccccn3)CC2)cc1 (stereo not given)	3	56µM*	-36%	89%	3%	?
CCNc1nc(NCc2ccc(F)cc2)c2cnn(C)c2n1	·	-4%[59 µM]	-12%	20%	·	50µM*
COc1ccc(NS(=O)(=O)c2cccc(-c3n[nH]c(=S)n3Cc3ccccc3)c2)cc1	3	7.1µM*	?	4%	-19%	-32%
COc1ccccc1C(=O)OCc1cc(=O)n2nc(C(C)C)sc2n1	·	10%[59 µM]	-6%	13%	·	-10%
O=C(O)c1cccc(NS(=O)(=O)c2ccc3c(c2)C(=O)c2ccccc2C3=O)c1	-5	·	?	23%	-22%	-11%
O=[N+]([O-])c1ccc(Sc2n[nH]c(-c3ccncc3)n2)nc1	-6	45µM*	-1%	36%	·	-9%
CC1=C(C(=O)Nc2ccccc2)C2(CCCCC2)C(C#N)=C(S)N1	-58*	7.9µM*	-32%	2%	·	-34%
Cc1ccc(CNC(=O)c2ccc3c(=O)[nH]c4c(C(=O)NCC5CCCO5)sc(=S)n4c3c2)cc1 (stereo not given)	3	?	35µM*	-38%	·	?
COc1cc2c(cc1OC)CN(c1ccc([N+](=O)[O-])cc1Cl)CC2	1	?	?	-23%	-16%	?
CCCCCn1c(=O)[nH]c2cc(C(=O)NCc3ccc(C)cc3)ccc2c1=O	·	1%[59 µM]	-1%	10%	·	-3%
CSCCC(NS(=O)(=O)c1cccs1)C(=O)Nc1ccc(C)c(Cl)c1 (stereo not given)	·	?	-19%	29%	·	-8%
CC1(C)Cc2c(C#N)c(N)sc(=S)c2CO1	·	7.9µM*	?	-1%	-14%	?
COC(=O)c1ccc2c(=O)n(CCCCCC(=O)N3CCN(c4cc(C)ccc4C)CC3)c(=O)[nH]c2c1	·	-15%[59 µM]	-16%	-2%	·	-27%
OC(COc1ccccc1)CSc1ncn[nH]1 (stereo not given)	·	13%[12.7 µM]	7%	26%	·	-9%
Cc1ccccc1C(=O)Nc1ccccc1C(=O)OCc1cc(=O)n2ccsc2n1	·	20%[59 µM]	1%	33%	·	-16%
CC(=O)N1c2ccc(S(=O)(=O)Nc3ccc(C)c(C)c3)cc2CC1C (stereo not given)	·	·	·	·	·	-28%
CCC1CCCCN1CCCNC(=O)c1ccc2c(c1)N(Cc1cccc(C)c1)C(=O)c1ccccc1S2(=O)=O (stereo not given)	·	-2%[59 µM]	-30%	21%	·	-23%
CCCCN1CCc2nc(N3CCN(c4ncccn4)CC3)ncc2C1	·	18µM*	56µM*	20%	·	79µM*
COc1ccc(NC(=O)c2cccc(N3CCCS3(=O)=O)c2)cc1OC	·	-4%[59 µM]	-8%	19%	·	-10%
COC(=O)C1=C(c2ccccc2)c2ccccc2S(=O)(=O)N1CC(=O)Nc1ccccc1Cl	·	-34%[59 µM]	-11%	14%	·	-21%
Cc1ccc(NC(=O)Cn2sc3nc(C)cc(C)c3c2=O)c(Cl)c1	-72*	0.35µM*	45µM*	?	-1%	1.6µM*
O=C(CSc1n[nH]c(-c2ccccn2)n1)Nc1cccc(Cl)c1	-6	?	5µM*	47%	·	6.3µM*
CC1(C)CC(=O)C2=C(C1)N1C(=C(C#N)C2c2ccc(Cl)cc2)N=C(N)c2ccccc21 (stereo not given)	-9	?	50µM*	13%	-9%	?
O=C1/C(=C/c2ccncc2)SC(=S)N1Nc1ccccc1	-11	32µM*	?	?	-19%	?
Cc1ccc(CNc2ncnc3c2c(-c2ccccc2)cn3-c2cccc(Cl)c2)cc1	·	11%[59 µM]	-3%	8%	·	-20%
SMILES	PI5P4Ka inh	G9a inh	BAZ2B inh	HP1b binding inh	L3MBTL1 inh	JMJD2A Tudor inh
CCCCNC(=O)C1CCCN(S(=O)(=O)CCC)C1 (stereo not given)	·	-15%[59 µM]	1%	40%	·	-14%
COc1ccccc1N1C(=O)C2CC(C)=C(C)CC2C1=O (stereo not given)	·	15%[59 µM]	-15%	19%	-4%	-23%
CCOc1c(Br)cc(C2C=C(C(=O)O)Nc3ncnn32)cc1OC (stereo not given)	·	?	-1%	37%	·	-5%
COC(=O)c1c(NC(=O)C(C)Oc2ccc(Cl)cc2Cl)sc2c1CCCC2 (stereo not given)	·	3.5µM*	0%	-1%	·	3%
Cc1ccc(C)c(NC(=O)Cn2c(=O)n(Cc3ccc4c(c3)OCO4)c(=O)c3oc4ccccc4c32)c1	·	-8%[59 µM]	-7%	16%	·	-14%
COc1ccc(C2CC(=O)c3c(C)nc(N4CCN(Cc5ccccc5)CC4)nc3C2)cc1OC (stereo not given)	·	35µM*	?	-14%	-14%	?
Cc1ccc(NC(=O)Cn2c(C)cc(C)c(C#N)c2=O)c(Cl)c1	·	?	-39%	35%	7%	-6%
CCc1ccc(NC(=O)CSc2ccc3nc(-c4ccc(OC)cc4)cn3n2)cc1	·	20%[59 µM]	3%	23%[57 µM]	·	-6%
COCCN(C(=O)CSc1nncn1-c1ccccc1)c1c(N)n(Cc2ccccc2)c(=O)[nH]c1=O	-11	-7%[59 µM]	8%	3%	1%	-5%
COc1ccc(CCNC(=O)c2ccc3c(c2)N(Cc2cccc(Cl)c2)C(=O)c2ccccc2S3=O)cc1OC (stereo not given)	·	?	-12%	-13%	·	-15%
O=C(CSc1nnc([C@@H]2CCCN2)o1)c1ccc(Cl)cc1	?	40µM*	-30%	33%	0%	?
Nn1c(Cc2ccccc2F)nnc1SCn1nnc2ccccc2c1=O	0	25µM*	10%	59%	-5%	-13%
CCOC(=O)C1CCN(C(c2ccc(SC)cc2)c2c(O)cc(C)n(Cc3ccco3)c2=O)CC1 (stereo not given)	·	?	-19%	2%[57 µM]	·	56µM*
Cc1cccc(NC(=O)COC(=O)c2ccc(S(=O)(=O)N3CCCC3)cc2)c1	-4	-33%	-3%	24%	4%	-9%
Cc1c(C=O)c2ccccc2n1CCOc1ccccc1F	-1	23%	-3%	30%	-1%	5%
C/C(=N\Nc1cccc(C(=O)O)c1)c1ccc(Cl)s1	3	22µM*	?	-3%	·	?
COc1ccccc1NC(=O)CSC1=Nc2ccccc2C2=NC(Cc3ccccc3)C(=O)N12 (stereo not given)	·	26%[59 µM]	11%	46%	·	-32%
O=C(/C=C/c1ccc(Cl)cc1)NC(=S)NN1CCCCC1c1cccnc1 (stereo not given)	·	22µM*	?	·	-7%	·
COc1ccc(CCn2c(=S)[nH]c3ccc(N4CCOCC4)cc3c2=O)cc1OC	-22	18µM*	-26%	-21%	-12%	-5%
CCOC(=O)/C(C#N)=C\c1ccc(OC)c(OC)c1	2	?	3%	18%	5%	-20%
O=C1c2ccccc2C(=O)C1(c1ccccc1)N1CCN(c2cccc(C(F)(F)F)c2)CC1	·	10µM*	?	-12%	·	?
COc1ccc(-n2c(COc3ccc(C)cc3)nnc2SCC(N)=O)cc1	2	32µM*	0%	34%	-1%	-16%
COCc1cc(C)nc(OCC(=O)N/N=C/c2ccc(C)o2)c1C#N	0	45µM*	12%	54%	·	-1%
O=C(NCCN1CCOCC1)c1cc(Cl)ccc1Cl	-4	19%	-1%	27%	0%	-15%
CC(C)C[C@@H](CN)NC(=O)c1nc[nH]c1C(=O)N[C@@H](CC(C)C)C(=O)CNC[C@H](C)NC(=O)c1nc[nH]c1C(=O)N[C@@H](C)C(=O)O	-2	·	·	50%	·	79µM*
